Laboratory results taken from PubChem BioAssay (Tox21).
“And” between values parts separate entries of the source, which are not always exact repeats. Equal entries are not always repeated. Results filed as inconclusive are left out. The source made the active and inactive calls. Unless noted, calls come from the whole dose curve.

Tests used:
[1] = biological target: KiSS-1 receptor (Homo sapiens) (UniProt Q969F8); experiment: Human kisspeptin (KISS1R) small molecule agonists, calcium flux assay in KISS1R-HEK293 cells (AID 1920064; active = well fitted activation curve with a large enough effect in the repeat runs)
KiSS-1 receptor (Homo sapiens), sequence (Q969F8 whole entry, looked up): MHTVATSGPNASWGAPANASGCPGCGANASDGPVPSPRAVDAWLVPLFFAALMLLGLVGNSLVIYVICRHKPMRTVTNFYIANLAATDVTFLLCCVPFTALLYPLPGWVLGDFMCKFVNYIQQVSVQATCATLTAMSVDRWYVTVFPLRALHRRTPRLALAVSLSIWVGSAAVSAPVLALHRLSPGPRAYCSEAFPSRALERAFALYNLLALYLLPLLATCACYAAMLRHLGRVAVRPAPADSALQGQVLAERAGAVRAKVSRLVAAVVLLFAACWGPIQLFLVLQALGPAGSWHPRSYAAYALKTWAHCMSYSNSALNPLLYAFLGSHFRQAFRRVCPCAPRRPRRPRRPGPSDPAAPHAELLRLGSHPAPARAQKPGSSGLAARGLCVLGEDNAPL
How it was run: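 Calcium flux read-out: kinetic fluorescence at Ex/Em=480/540, 1 s intervals over 3 min, after pin-tool compound addition to dye-loaded KISS1R-HEK293 cells. Fifteen concentrations, triplicates.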

[2] = G protein-coupled receptor (GPCR) small molecule agonists, calcium flux assay: HEK293 wild type cell line counter screen (AID 1920065)
How it was run: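 Agonist mode; 18 h seeding at 37 C, 1 h dye load at 37 C; compounds pinned from DMSO, ATP as positive control; kinetic fluorescence 480/540 nm, 3 min, 1 s reads; 15 concentrations, triplicate.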

[3] = p53 small molecule agonists, cell-based qHTS assay with rat liver microsomes (AID 1963578)
How it was run: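 Each plate received p53RE-bla cells, then compound, then rat liver microsomes and NADPH (both 0.5 mg/mL final). Plates were held 16 h at 37 C, and beta-lactamase activity was detected with LiveBLAzer over 2 h.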

[4] = p53 small molecule agonists, cell-based qHTS assay with rat liver microsomes: qHTS cell viability counter screen (AID 1963580); note: nearly all actives have a fitted effect of over 45% in size; note: potency is the fitted concentration of half-maximal effect
How it was run: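 Rat liver microsome (0.5 mg/mL final) and NADPH (0.5 mg/mL final) co-incubation with compounds for 16 h at 37 C on HCT-116 p53RE-bla cells; cytotoxicity taken from intracellular ATP luminescence.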

[5] = p53 small molecule agonists, cell-based qHTS assay: qHTS cell viability counter screen (AID 1963581); note: nearly all actives have a fitted effect of over 45% in size
How it was run: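 Cytotoxicity read-out: ATP-based luminescence (CellTiter-Glo, 30 min RT) measured in the same wells as the p53 reporter assay, HCT-116 p53RE-bla cells, 16 h compound exposure at 37 C.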

[6] = p53 small molecule agonists, cell-based qHTS assay (AID 1963582; active = well fitted activation curve with a large enough effect in the signal ratio in the repeat runs, not every such curve was filed as active; the % refers to the signal ratio)
How it was run: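 Fluorescence intensity read-out of a beta-lactamase reporter under a p53 response element. Cells were exposed to DMSO-dissolved compounds for 16 h at 37 C, then developed with FRET substrate for 2 h at RT.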

[7] = biological target: 5-hydroxytryptamine receptor 2A (Homo sapiens) (UniProt P28223); experiment: 5-hydroxytryptamine receptor 2A (HTR2A) small molecule agonists, cell-based qHTS assay (AID 1963587); note: nearly all actives have a fitted effect of over 30% in size; note: potency is the fitted concentration of half-maximal effect
5-hydroxytryptamine receptor 2A (Homo sapiens), sequence (P28223 whole entry, looked up): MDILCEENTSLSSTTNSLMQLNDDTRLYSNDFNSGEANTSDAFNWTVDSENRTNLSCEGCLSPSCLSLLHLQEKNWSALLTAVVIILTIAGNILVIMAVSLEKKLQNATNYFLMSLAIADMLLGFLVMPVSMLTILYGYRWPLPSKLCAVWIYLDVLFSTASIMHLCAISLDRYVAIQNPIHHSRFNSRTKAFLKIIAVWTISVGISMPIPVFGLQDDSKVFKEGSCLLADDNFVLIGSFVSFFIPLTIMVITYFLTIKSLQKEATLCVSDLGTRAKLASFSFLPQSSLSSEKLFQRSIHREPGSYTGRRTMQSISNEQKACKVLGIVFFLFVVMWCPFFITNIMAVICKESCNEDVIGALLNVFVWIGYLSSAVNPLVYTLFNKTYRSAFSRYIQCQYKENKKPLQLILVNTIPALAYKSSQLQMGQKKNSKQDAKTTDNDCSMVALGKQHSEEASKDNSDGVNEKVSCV
How it was run: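 Kinetic calcium-flux fluorescence (2 min, 1 sec intervals) after compound addition in agonist mode. HTR2A-CHO cells were cultured 18 h, then dye-loaded 1 h at 37 C.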

[8] = biological target: Muscarinic acetylcholine receptor M1 (Homo sapiens) (UniProt P11229); experiment: Cholinergic receptor muscarinic 1 (CHRM1) small molecule antagonists, cell-based qHTS assay (AID 1963588); note: nearly all actives have a fitted effect of over 40% in size; note: potency is the fitted concentration of half-maximal effect
Muscarinic acetylcholine receptor M1 (Homo sapiens), sequence (P11229 whole entry, looked up): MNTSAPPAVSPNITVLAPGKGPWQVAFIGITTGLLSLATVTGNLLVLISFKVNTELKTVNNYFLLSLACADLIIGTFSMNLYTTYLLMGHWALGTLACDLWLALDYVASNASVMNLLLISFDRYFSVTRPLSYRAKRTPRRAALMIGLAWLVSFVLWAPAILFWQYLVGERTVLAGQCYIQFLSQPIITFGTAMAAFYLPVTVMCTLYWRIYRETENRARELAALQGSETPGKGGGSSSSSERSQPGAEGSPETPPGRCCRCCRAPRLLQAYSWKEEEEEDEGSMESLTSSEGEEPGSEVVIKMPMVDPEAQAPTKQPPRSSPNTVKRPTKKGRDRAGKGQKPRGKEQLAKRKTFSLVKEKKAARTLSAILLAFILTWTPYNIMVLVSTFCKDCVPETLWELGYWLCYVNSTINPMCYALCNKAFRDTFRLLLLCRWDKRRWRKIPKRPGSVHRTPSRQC
How it was run: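 Compounds were tested at 15 concentrations in three independent runs. Dye-loaded CHRM1-CHO cells were exposed 5 min at room temperature before stimulation by acetylcholine added at 50nM. Intracellular calcium was read kinetically on FDSS for 3 min.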

[9] = biological target: Muscarinic acetylcholine receptor M1 (Homo sapiens) (UniProt P11229); experiment: Cholinergic receptor muscarinic 1 (CHRM1) small molecule agonists, cell-based qHTS assay (AID 1963589); note: nearly all actives have a fitted effect of over 35% in size
How it was run: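 Calcium flux read-out: kinetic fluorescence at 1 sec intervals after pin-tool compound addition to dye-loaded CHRM1-CHO cells (human M1). Agonist mode; 15 concentrations tested in triplicate independent runs.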

[10] = cAMP Responsive Elements (CRE) small molecule agonists, cell-based qHTS assay (AID 1963590)
How it was run: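 Beta-lactamase reporter readout: LiveBLAzer B/G FRET substrate, 2 h at room temperature, added after 3 h compound treatment of CRE-bla HEK 293T cells at 37 C/5% CO2.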

[11] = cAMP Responsive Elements (CRE) small molecule antagonists, cell-based qHTS assay (AID 1963591; active = well fitted inhibition curve with a large enough effect in the signal ratio in the repeat runs, not every such curve was filed as active; the % refers to the signal ratio)
How it was run: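 HEK293T CRE-bla; 18 h preincubation; compound pin-transfer; NKH477 0.25 uM final, 3 h, 37 C; LiveBLAzer FRET substrate 2 h RT.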

[12] = biological target: Beta-2 adrenergic receptor (Homo sapiens) (UniProt P07550); experiment: Adrenergic beta2 receptor (ADRB2) small molecule antagonists, cell-based qHTS assay (AID 1963592); note: series mostly up to about 92 µM; nearly all actives have a fitted effect of over 50% in size
Beta-2 adrenergic receptor (Homo sapiens), sequence (P07550 whole entry, looked up): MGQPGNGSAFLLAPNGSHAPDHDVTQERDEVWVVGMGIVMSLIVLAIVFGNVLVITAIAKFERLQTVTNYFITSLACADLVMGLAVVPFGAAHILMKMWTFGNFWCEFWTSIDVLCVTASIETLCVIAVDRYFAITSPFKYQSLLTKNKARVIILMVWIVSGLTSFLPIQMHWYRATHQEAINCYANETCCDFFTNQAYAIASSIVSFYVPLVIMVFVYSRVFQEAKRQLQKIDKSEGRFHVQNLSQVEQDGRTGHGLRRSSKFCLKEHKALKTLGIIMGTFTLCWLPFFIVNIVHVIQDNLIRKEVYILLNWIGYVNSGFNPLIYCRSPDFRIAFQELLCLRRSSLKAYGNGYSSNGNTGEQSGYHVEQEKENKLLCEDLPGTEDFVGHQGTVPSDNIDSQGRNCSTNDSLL
How it was run: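 Assay format: CHO-ADRB2 cells, 18-20hr seeding at 37C/5% CO2, then compound plus 1nM isoproterenol agonist mix for 0.5hr RT. Homogeneous time-resolved fluorescence cAMP detection after 1hr, expressed as 665/615 nm ratio.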

[13] = biological target: D(2) dopamine receptor (Homo sapiens) (UniProt P14416); experiment: Dopamine D2 receptor (DRD2) small molecule agonists, cell-based qHTS assay (AID 1963594); note: nearly all actives have a fitted effect of over 35% in size
D(2) dopamine receptor (Homo sapiens), sequence (P14416 whole entry, looked up): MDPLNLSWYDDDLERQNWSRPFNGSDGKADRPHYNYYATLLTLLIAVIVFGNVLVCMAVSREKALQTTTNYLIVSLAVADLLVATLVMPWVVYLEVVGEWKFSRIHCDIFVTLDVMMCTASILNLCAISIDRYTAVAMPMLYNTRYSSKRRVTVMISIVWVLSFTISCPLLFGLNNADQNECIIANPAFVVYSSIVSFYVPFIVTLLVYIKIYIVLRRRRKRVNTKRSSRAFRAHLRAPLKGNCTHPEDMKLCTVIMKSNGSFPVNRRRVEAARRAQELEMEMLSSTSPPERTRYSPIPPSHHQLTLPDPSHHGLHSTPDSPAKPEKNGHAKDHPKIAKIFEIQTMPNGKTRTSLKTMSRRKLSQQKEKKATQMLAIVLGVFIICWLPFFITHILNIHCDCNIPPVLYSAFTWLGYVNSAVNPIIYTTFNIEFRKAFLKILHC
How it was run: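 cAMP accumulation in DRD2-HEK293 cells measured by HTRF after 1 h detection; compounds added 10 min before NKH477 (200nM […]) forskolin-analogue stimulation, 30 min at room temperature, with Ro20-1724 present at 0.1 mM final.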

[14] = biological target: D(2) dopamine receptor (Homo sapiens) (UniProt P14416); experiment: Dopamine D2 receptor (DRD2) small molecule antagonists, cell-based qHTS assay (AID 1963595; active = well fitted inhibition curve with a large enough effect in the signal ratio in the repeat runs, with a control signal flat; the % refers to the signal ratio; note: potency is the fitted concentration of half-maximal effect)
How it was run: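 HEK293 cells stably expressing DRD2 were preincubated with 0.1 mM Ro20-1724, then with compound for 10 min at room temperature. Cells were stimulated with 200 nM NKH477 plus 12 nM quinpirole for 30 min, and cAMP was read by HTRF.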

[15] = p53 small molecule agonists, cell-based qHTS assay with human liver microsomes (AID 1963577);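 note: p53 response element beta-lactamase reporter cells with liver microsomes plus NADPH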
How it was run: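 Metabolically competent format: test substances, human liver microsomes and NADPH (both 0.5 mg/mL final) incubated with p53RE-bla cells 16 h at 37 C. Beta-lactamase reporter signal then quantified by fluorescence.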

[16] = p53 small molecule agonists, cell-based qHTS assay with human liver microsomes: qHTS cell viability counter screen (AID 1963579); note: nearly all actives have a fitted effect of over 45% in size
How it was run: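 Tox21 library compounds, delivered from DMSO stocks, were tested on p53RE-bla cells together with 0.5 mg/mL human liver microsomes and 0.5 mg/mL NADPH (final) over 16 h at 37 C; CellTiter-Glo luminescence served as the cytotoxicity measure.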

[17] = biological target: 5-hydroxytryptamine receptor 2A (Homo sapiens) (UniProt P28223); experiment: 5-hydroxytryptamine receptor 2A (HTR2A) small molecule antagonists, cell-based qHTS assay (AID 1963586); note: nearly all actives have a fitted effect of over 45% in size; note: potency is the fitted concentration of half-maximal effect
How it was run: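 CHO cells stably expressing human HTR2A were plated for 18 h at 37 C, then loaded with calcium dye for 1 h. Compounds were preincubated 5 min at room temperature before DOI (4 nM solution) was added. Kinetic fluorescence was read for 3 min.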

[18] = biological target: Beta-2 adrenergic receptor (Homo sapiens) (UniProt P07550); experiment: Adrenergic beta2 receptor (ADRB2) small molecule agonists, cell-based qHTS assay (AID 1963593);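 note: CHO cells stably overexpressing human ADRB2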
How it was run: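 CHO cells stably over-expressing ADRB2 were plated overnight at 37C, then dosed with compounds plus a stimulation mix containing 100uM IBMX and 25uM Ro-20-1724 for 0.5hr at room temperature. cAMP was measured by HTRF competition, 1hr.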

[19] = Nuclear factor erythroid 2-related factor 2/antioxidant responsive element (Nrf2/ARE) small molecule agonists: luciferase reporter gene qHTS assay in human keratinocytes (AID 1919969); note: nearly all actives have a fitted effect of over 35% in size; note: potency is the fitted concentration of half-maximal effect
[20] = biological target: Gonadotropin-releasing hormone receptor (Homo sapiens) (UniProt P30968); experiment: Human gonadotropin-releasing hormone receptor (GnRHR) small molecule agonists, calcium flux assay in GnRHR-HEK293 cells (AID 1920063); note: nearly all actives have a fitted effect of over 35% in size
Gonadotropin-releasing hormone receptor (Homo sapiens), sequence (P30968 whole entry, looked up): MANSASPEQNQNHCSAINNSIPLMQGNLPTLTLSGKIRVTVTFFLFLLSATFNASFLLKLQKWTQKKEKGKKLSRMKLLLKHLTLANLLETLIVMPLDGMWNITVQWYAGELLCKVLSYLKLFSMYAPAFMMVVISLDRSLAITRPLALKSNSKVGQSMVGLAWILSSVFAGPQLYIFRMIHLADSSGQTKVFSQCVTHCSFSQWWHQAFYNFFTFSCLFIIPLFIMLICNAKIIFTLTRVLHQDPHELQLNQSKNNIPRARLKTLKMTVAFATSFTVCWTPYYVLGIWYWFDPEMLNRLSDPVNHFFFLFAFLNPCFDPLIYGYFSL
How it was run: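 Calcium-dye fluorescence, Ex/Em=480/540, recorded every 1 sec over 3 min after compound addition to GnRHR-HEK293 cells. Cells had been seeded 18 hours earlier and dye-loaded for 1 hour at 37 C. Fifteen concentrations, triplicates.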

Measured: Potency

CCOc1ccc(NC(C)=O)cc1N
not listed: [15] | [16] | [17] | [18] | [19] | [20]
inactive: all other assays above

Nc1cccc([N+](=O)[O-])c1
active: [8] 130 nM
not listed: [5] | [9] | [14] | [19] | [20]
inactive: all other assays above

Oc1c(I)cc(Cl)c2cccnc12
active: [19] 2.16 µM and 3.35 µM | [4] 14100 nM
not listed: [18]
inactive: all other assays above

OCCN1CCN(CC/C=C2/c3ccccc3Sc3ccc(C(F)(F)F)cc32)CC1
active: [17] 130 nM | [8] 3650 nM | [14] 168 nM
not listed: [7] | [10] | [11] | [13] | [18]
inactive: all other assays above

Cc1cc([N+](=O)[O-])ccc1N
not listed: [10]
inactive: all other assays above

CN(C)CC/C=C1\c2ccccc2Sc2ccc(Cl)cc21
active: [17] 72.9 nM | [14] 531 nM
not listed: [6] | [10] | [18]
inactive: all other assays above

CC(C)=CCC[C@](C)(O)[C@@H]1CC=C(C)CC1
active: [19] 54.5 µM
not listed: [7] | [8] | [11]
inactive: all other assays above

C=CCN1C[C@H](C(=O)N(CCCN(C)C)C(=O)NCC)C[C@@H]2c3cccc4[nH]cc(c34)C[C@H]21
active: [17] 0.6 nM | [7] 1.9 nM
not listed: [11] | [13]
inactive: all other assays above

C(=C(c1ccccc1)c1ccccc1)c1ccccc1
active: [19] 27.3 µM
not listed: [6] | [13] | [18]
inactive: all other assays above

O=S(=O)(O)c1cc(S(=O)(=O)O)c2c(N=Nc3ccccc3)c(O)ccc2c1
not listed: [11] | [12] | [13] | [14]
inactive: all other assays above

Sc1nc2ccccc2s1
active: [19] 68.6 µM
not listed: [8]
inactive: all other assays above

CC1=NN(c2ccc(S(=O)(=O)O)cc2)C(=O)C1N=Nc1ccccc1 (configuration not stated)
not listed: [10] | [17] | [18]
inactive: all other assays above

CCC(C)c1cc(C(C)(C)C)c(O)c(C(C)(C)C)c1 (configuration not stated)
active: [19] 16.9 µM
not listed: [9] | [14] | [18]
inactive: all other assays above

CCC(=O)OCCc1ccccc1
not listed: [9] | [11] | [13] | [14] | [18]
inactive: all other assays above

O=C1CCCCCN1SSN1CCCCCC1=O
active: [19] 24.3 µM
not listed: [6] | [10] | [18]
inactive: all other assays above
